Measurements from the supplement of paper PMC7411054.
Where a name gives a salt, the structure may show the parent alone.

Tests used:
Experiment in all cases: phenotypically active (imaging signature differs from DMSO and reproducible) at any of 0.3-9 uM (binary (1 = active, 0 = inactive)); higher = active
Details in all cases: treatment time: 24 h
A549-ACTB-RAB5A = tested on: A549-ACTB-RAB5A
Method in brief: (§1)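 Phenotypic activity depended on meeting both a deviation and a reproducibility criterion. The fifteen gene-edited A549, HepG2 and WPMY1 reporter lines were treated at 0.3, 1, 3 or 9 µM for 24 h, four wells each, then imaged live with features normalised to solvent control wells. Deviation required ≥3 of 4 wells past the 95th percentile of control Euclidean distances, and reproducibility a median replicate Pearson correlation above the 95th percentile of non-replicates.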

A549-CANX-COX4 = tested on: A549-CANX-COX4
Method in brief: as §1

A549-GM130-SQSTM1 = tested on: A549-GM130-SQSTM1
Method in brief: as §1

A549-TP53BP1-CLTA = tested on: A549-TP53BP1-CLTA
Method in brief: as §1

A549-TUBA1B-RELA = tested on: A549-TUBA1B-RELA
Method in brief: as §1

HepG2-ACTB-RAB5A = tested on: HepG2-ACTB-RAB5A
Method in brief: as §1

HepG2-CANX-COX4 = tested on: HepG2-CANX-COX4
Method in brief: as §1

HepG2-GM130-SQSTM1 = tested on: HepG2-GM130-SQSTM1
Method in brief: as §1

HepG2-TP53BP1-CLTA = tested on: HepG2-TP53BP1-CLTA
Method in brief: as §1

HepG2-TUBA1B-RELA = tested on: HepG2-TUBA1B-RELA
Method in brief: as §1

WPMY1-ACTB-RAB5A = tested on: WPMY1-ACTB-RAB5A
Method in brief: as §1

WPMY1-CANX-COX4 = tested on: WPMY1-CANX-COX4
Method in brief: as §1

WPMY1-GM130-SQSTM1 = tested on: WPMY1-GM130-SQSTM1
Method in brief: as §1

WPMY1-TP53BP1-CLTA = tested on: WPMY1-TP53BP1-CLTA
Method in brief: as §1

WPMY1-TUBA1B-RELA = tested on: WPMY1-TUBA1B-RELA
Method in brief: as §1

Measured: phenotypically active

COc1c(O[C@@H]2O[C@H](CO)[C@@H](O)[C@H](O)[C@H]2O)cc2c(c1OC)-c1ccc(SC)c(=O)cc1[C@@H](NC(C)=O)CC2 [Thiocolchicoside]
inactive: A549-ACTB-RAB5A 0 | A549-CANX-COX4 0 | A549-GM130-SQSTM1 0 | A549-TP53BP1-CLTA 0 | A549-TUBA1B-RELA 0 | HepG2-ACTB-RAB5A 0 | HepG2-CANX-COX4 0 | HepG2-GM130-SQSTM1 0 | HepG2-TP53BP1-CLTA 0 | HepG2-TUBA1B-RELA 0 | WPMY1-ACTB-RAB5A 0 | WPMY1-CANX-COX4 0 | WPMY1-GM130-SQSTM1 0 | WPMY1-TP53BP1-CLTA 0 | WPMY1-TUBA1B-RELA 0

CN(C)CCc1c[nH]c2ccc(Cn3cncn3)cc12 [rizatriptan]
inactive: A549-ACTB-RAB5A 0 | A549-CANX-COX4 0 | A549-GM130-SQSTM1 0 | A549-TP53BP1-CLTA 0 | A549-TUBA1B-RELA 0 | HepG2-ACTB-RAB5A 0 | HepG2-CANX-COX4 0 | HepG2-GM130-SQSTM1 0 | HepG2-TP53BP1-CLTA 0 | HepG2-TUBA1B-RELA 0 | WPMY1-ACTB-RAB5A 0 | WPMY1-CANX-COX4 0 | WPMY1-GM130-SQSTM1 0 | WPMY1-TP53BP1-CLTA 0 | WPMY1-TUBA1B-RELA 0

NCC[C@H](O)C(=O)N[C@H]1C[C@@H](N)[C@H](O[C@H]2O[C@H](CN)[C@@H](O)[C@H](O)[C@H]2O)[C@@H](O)[C@@H]1O[C@H]1O[C@H](CO)[C@@H](O)[C@H](N)[C@H]1O [Amikacin hydrate]
inactive: A549-ACTB-RAB5A 0 | A549-CANX-COX4 0 | A549-GM130-SQSTM1 0 | A549-TP53BP1-CLTA 0 | A549-TUBA1B-RELA 0 | HepG2-ACTB-RAB5A 0 | HepG2-CANX-COX4 0 | HepG2-GM130-SQSTM1 0 | HepG2-TP53BP1-CLTA 0 | HepG2-TUBA1B-RELA 0 | WPMY1-ACTB-RAB5A 0 | WPMY1-CANX-COX4 0 | WPMY1-GM130-SQSTM1 0 | WPMY1-TP53BP1-CLTA 0 | WPMY1-TUBA1B-RELA 0

CO[C@@]12[C@H](COC(N)=O)C3=C(C(=O)C(C)=C(N)C3=O)N1C[C@@H]1N[C@@H]12 [mitomycin]
inactive: A549-ACTB-RAB5A 0 | A549-CANX-COX4 0 | A549-GM130-SQSTM1 0 | A549-TP53BP1-CLTA 0 | A549-TUBA1B-RELA 0 | HepG2-ACTB-RAB5A 0 | HepG2-CANX-COX4 0 | HepG2-GM130-SQSTM1 0 | HepG2-TP53BP1-CLTA 0 | HepG2-TUBA1B-RELA 0 | WPMY1-ACTB-RAB5A 0 | WPMY1-CANX-COX4 0 | WPMY1-GM130-SQSTM1 0 | WPMY1-TP53BP1-CLTA 0 | WPMY1-TUBA1B-RELA 0

Clc1cccc(Nc2nnc(-c3ccccc3)c3ccccc23)c1
inactive: A549-ACTB-RAB5A 0 | A549-CANX-COX4 0 | A549-GM130-SQSTM1 0 | A549-TP53BP1-CLTA 0 | A549-TUBA1B-RELA 0 | HepG2-ACTB-RAB5A 0 | HepG2-CANX-COX4 0 | HepG2-GM130-SQSTM1 0 | HepG2-TP53BP1-CLTA 0 | HepG2-TUBA1B-RELA 0 | WPMY1-ACTB-RAB5A 0 | WPMY1-CANX-COX4 0 | WPMY1-GM130-SQSTM1 0 | WPMY1-TP53BP1-CLTA 0 | WPMY1-TUBA1B-RELA 0

COc1ccc2c3c1O[C@H]1C[C@@H](O)C=C[C@@]31CCN(C)C2 [galantamine]
inactive: A549-ACTB-RAB5A 0 | A549-CANX-COX4 0 | A549-GM130-SQSTM1 0 | A549-TP53BP1-CLTA 0 | A549-TUBA1B-RELA 0 | HepG2-ACTB-RAB5A 0 | HepG2-CANX-COX4 0 | HepG2-GM130-SQSTM1 0 | HepG2-TP53BP1-CLTA 0 | HepG2-TUBA1B-RELA 0 | WPMY1-ACTB-RAB5A 0 | WPMY1-CANX-COX4 0 | WPMY1-GM130-SQSTM1 0 | WPMY1-TP53BP1-CLTA 0 | WPMY1-TUBA1B-RELA 0

CCCC(=O)Nc1ncnc2c1ncn2[C@@H]1O[C@@H]2COP(=O)(O)O[C@H]2[C@H]1OC(=O)CCC [Dibutyryl-cAMP, sodium salt]
inactive: A549-ACTB-RAB5A 0 | A549-CANX-COX4 0 | A549-GM130-SQSTM1 0 | A549-TP53BP1-CLTA 0 | A549-TUBA1B-RELA 0 | HepG2-ACTB-RAB5A 0 | HepG2-CANX-COX4 0 | HepG2-GM130-SQSTM1 0 | HepG2-TP53BP1-CLTA 0 | HepG2-TUBA1B-RELA 0 | WPMY1-ACTB-RAB5A 0 | WPMY1-CANX-COX4 0 | WPMY1-GM130-SQSTM1 0 | WPMY1-TP53BP1-CLTA 0 | WPMY1-TUBA1B-RELA 0

CC(C)[N@+]1(C)[C@@H]2CC[C@H]1C[C@@H](OC(=O)C(CO)c1ccccc1)C2 (stereo not given in full) [ipratropium]
inactive: A549-ACTB-RAB5A 0 | A549-CANX-COX4 0 | A549-GM130-SQSTM1 0 | A549-TP53BP1-CLTA 0 | A549-TUBA1B-RELA 0 | HepG2-ACTB-RAB5A 0 | HepG2-CANX-COX4 0 | HepG2-GM130-SQSTM1 0 | HepG2-TP53BP1-CLTA 0 | HepG2-TUBA1B-RELA 0 | WPMY1-ACTB-RAB5A 0 | WPMY1-CANX-COX4 0 | WPMY1-GM130-SQSTM1 0 | WPMY1-TP53BP1-CLTA 0 | WPMY1-TUBA1B-RELA 0

CC1(C(=O)O)CCC2(C)CCC3(C)C(=CC(=O)C4C5(C)CCC(OC6OC(C(=O)O)C(O)C(O)C6OC6OC(C(=O)O)C(O)C(O)C6O)C(C)(C)C5CCC43C)C2C1 (stereo not given) [Glycyrrhizic acid]
inactive: A549-ACTB-RAB5A 0 | A549-CANX-COX4 0 | A549-GM130-SQSTM1 0 | A549-TP53BP1-CLTA 0 | A549-TUBA1B-RELA 0 | HepG2-ACTB-RAB5A 0 | HepG2-CANX-COX4 0 | HepG2-GM130-SQSTM1 0 | HepG2-TP53BP1-CLTA 0 | HepG2-TUBA1B-RELA 0 | WPMY1-ACTB-RAB5A 0 | WPMY1-CANX-COX4 0 | WPMY1-GM130-SQSTM1 0 | WPMY1-TP53BP1-CLTA 0 | WPMY1-TUBA1B-RELA 0

COc1cc2c(NC3CCN(C)CC3)nc(N3CCCN(C)CC3)nc2cc1OCCCN(C)C
inactive: A549-ACTB-RAB5A 0 | A549-CANX-COX4 0 | A549-GM130-SQSTM1 0 | A549-TP53BP1-CLTA 0 | A549-TUBA1B-RELA 0 | HepG2-ACTB-RAB5A 0 | HepG2-CANX-COX4 0 | HepG2-GM130-SQSTM1 0 | HepG2-TP53BP1-CLTA 0 | HepG2-TUBA1B-RELA 0 | WPMY1-ACTB-RAB5A 0 | WPMY1-CANX-COX4 0 | WPMY1-GM130-SQSTM1 0 | WPMY1-TP53BP1-CLTA 0 | WPMY1-TUBA1B-RELA 0

CN([C@H]1c2cc(OCCCC(F)(F)F)ccc2OC(C)(C)[C@@H]1O)S(C)(=O)=O
inactive: A549-ACTB-RAB5A 0 | A549-CANX-COX4 0 | A549-GM130-SQSTM1 0 | A549-TP53BP1-CLTA 0 | A549-TUBA1B-RELA 0 | HepG2-ACTB-RAB5A 0 | HepG2-CANX-COX4 0 | HepG2-GM130-SQSTM1 0 | HepG2-TP53BP1-CLTA 0 | HepG2-TUBA1B-RELA 0 | WPMY1-ACTB-RAB5A 0 | WPMY1-CANX-COX4 0 | WPMY1-GM130-SQSTM1 0 | WPMY1-TP53BP1-CLTA 0 | WPMY1-TUBA1B-RELA 0

C#C[C@]1(O)CC[C@H]2[C@@H]3CCC4=CCCC[C@@H]4[C@H]3C(=C)C[C@@]21CC [desogestrel]
inactive: A549-ACTB-RAB5A 0 | A549-CANX-COX4 0 | A549-GM130-SQSTM1 0 | A549-TP53BP1-CLTA 0 | A549-TUBA1B-RELA 0 | HepG2-ACTB-RAB5A 0 | HepG2-CANX-COX4 0 | HepG2-GM130-SQSTM1 0 | HepG2-TP53BP1-CLTA 0 | HepG2-TUBA1B-RELA 0 | WPMY1-ACTB-RAB5A 0 | WPMY1-CANX-COX4 0 | WPMY1-GM130-SQSTM1 0 | WPMY1-TP53BP1-CLTA 0 | WPMY1-TUBA1B-RELA 0

CC(=O)/N=c1/sc(S(N)(=O)=O)nn1C [methazolamide]
inactive: A549-ACTB-RAB5A 0 | A549-CANX-COX4 0 | A549-GM130-SQSTM1 0 | A549-TP53BP1-CLTA 0 | A549-TUBA1B-RELA 0 | HepG2-ACTB-RAB5A 0 | HepG2-CANX-COX4 0 | HepG2-GM130-SQSTM1 0 | HepG2-TP53BP1-CLTA 0 | HepG2-TUBA1B-RELA 0 | WPMY1-ACTB-RAB5A 0 | WPMY1-CANX-COX4 0 | WPMY1-GM130-SQSTM1 0 | WPMY1-TP53BP1-CLTA 0 | WPMY1-TUBA1B-RELA 0

N=C(N)NC(=O)Cc1c(Cl)cccc1Cl [guanfacine]
inactive: A549-ACTB-RAB5A 0 | A549-CANX-COX4 0 | A549-GM130-SQSTM1 0 | A549-TP53BP1-CLTA 0 | A549-TUBA1B-RELA 0 | HepG2-ACTB-RAB5A 0 | HepG2-CANX-COX4 0 | HepG2-GM130-SQSTM1 0 | HepG2-TP53BP1-CLTA 0 | HepG2-TUBA1B-RELA 0 | WPMY1-ACTB-RAB5A 0 | WPMY1-CANX-COX4 0 | WPMY1-GM130-SQSTM1 0 | WPMY1-TP53BP1-CLTA 0 | WPMY1-TUBA1B-RELA 0
